Source: PubChem BioAssay (EPA / NIEHS)
Calls of active or inactive are those of the source. The calls were made as follows: active = hit-call score of the fitted dose curve at least 0.9, where 1 is the maximum; inactive = score below 0.9.

Experiment: ATG_E_Box_CIS: Attagene CIS-FACTORIAL HepG2 Assay for human Enhancer Box (E-box) (AID 2282936)
Details: HepG2 E-box cis-reporter transcription, actives raise or lower the signal
Protocol: ATG_CIS is a cell-based, multiplexed-readout assay that uses HepG2, a human liver cell line, with measurements taken at 24 hours after chemical dosing in a 24-well plate.ATG_E_Box_CIS is one of 52 assay component(s) measured or calculated from the ATG_CIS assay. It is designed to make measurements of mRNA induction, a form of inducible reporter, as detected with fluorescence intensity signals by Reverse transcription polymerase chain reaction (RT-PCR) and Capillary electrophoresis technology.Data from the assay component ATG_E_Box_CIS was analyzed into 1 assay endpoint. This assay endpoint, ATG_E_Box_CIS, was analyzed with bidirectional fitting relative to DMSO as the negative control and baseline of activity. Using a type of inducible reporter, measures of mRNA for gain or loss-of-signal activity can be used to understand the reporter gene at the transcription factor-level as they relate to the gene USF1. Furthermore, this assay endpoint can be referred to as a primary readout, because this assay has produced multiple assay endpoints where this one serves a reporter gene function. To generalize the intended target to other relatable targets, this assay endpoint is annotated to the dna binding intended target family, where the subfamily is basic helix-loop-helix protein.
Human liver HepG2 cells are transiently transfected with multiple reporter transcription units (MRTUs) in 6-well plates using FuGene 6 reagent (Roche; 3 ml FuGene/1 mg DNA). The MRTU constructs are regulated by a cis-regulating element (promoter). […] A major difference between the CIS and TRANS system is that in CIS activities of endogenous TFs are measured, whereas the TRANS assay evaluates changes in activities of exogenous, chimeric NR-Gal4 proteins. […] At the end of 24 hour incubation, total RNA was isolated using TriZol reagent (Invitrogen). The isolated RNA is then reverse-transcribed using oligo(dT) primer and Mo-MLV reverse transcriptase (Invitrogen) with DNAse I (Ambion) treatment for 30 min. The one-tenth of the produced cDNA was amplified by PCR using Taq DNA polymerase (Invitrogen) and two reporter sequence-specific primers. The PCR products were fluorescently labeled by primer extension with 6-arboxyfluorescein (6-FAM) 5'-labeled reporter sequence-specific primer (2 min at 95 C, 20 s at 68 C and 10 min at 72 C) and these products were digested with 5U of HpaI (New England Biolabs) for 2h at 37 C. The fragments were purified using Qiaquick PCR columns (Qiagen), analyzed on an ABI 3130xL genetic analyzer (Applied Biosystems) with peak positions identified by using a set of X-rhodamine (ROX)-labeled MapMarker1000 molecular weight standards (BioVentures). The raw capillary electrophoresis data was processed using Attagraph software (Attagene).
In the case of `CCCC(CC)c1ccccc1` (stereo not given), the outcome is reported as “inactive”.
For `COc1ccc(-c2coc3cc(O)cc(O)c3c2=O)cc1`, the outcome was “inactive”.
In the case of `COC(=O)C=Cc1ccccc1`, the outcome is reported as “inactive”.
For `CC(=O)OC1CCCCC1C(C)(C)C` (stereo not given), the outcome was “inactive”.
With `CCCCC1C(=O)N(c2ccccc2)N(c2ccccc2)C1=O` the outcome was “inactive”.
In the case of `N#CC1(N)CCCCC1`, the outcome is reported as “inactive”.
In the case of `NC(=O)Nc1ccccc1`, the outcome is reported as “inactive”.
In the case of `CC1(C)CCC[C@]2(C)[C@H]3CC(=O)O[C@]3(C)CC[C@@H]12`, the outcome is reported as “inactive”.
For `CCCC=C(C=O)CC`, the outcome was “inactive”.
In the case of `CCCCCCCCCCCC(=O)OCC`, the outcome is reported as “inactive”.
With `Oc1ccccc1Cc1ccccc1O` the outcome was “inactive”.
With `C=CC(=O)NCOCCCC` the outcome was “inactive”.
In the case of `O=C(Cl)c1ccc(C(=O)Cl)cc1`, the outcome is reported as “inactive”.
For `Oc1c(Cl)cc(Cl)c(Cl)c1Cl`, the outcome was “inactive”.
For `C/C=C/C=C/CCCCCCCO`, the outcome was “inactive”.
In the case of `CCOC(=O)CC(=O)c1ccccc1`, the outcome is reported as “inactive”.
With `CCN1CCCC1=O` the outcome was “inactive”.
In the case of `C=Cc1ccc(OC(C)=O)cc1`, the outcome is reported as “inactive”.
For `O=C(O)c1ccc2c(c1)C(=O)OC2=O`, the outcome was “inactive”.
With `CO[Si](CCCS)(OC)OC` the outcome was “inactive”.
With `CC1=NN(c2ccc(S(=O)(=O)O)cc2)C(=O)C1N=Nc1ccccc1` (stereo not given) the outcome was “inactive”.
In the case of `Fc1ccc(Br)cc1`, the outcome is reported as “inactive”.
For `O=C1CCCCCCCCCCCN1`, the outcome was “inactive”.
In the case of `Clc1cc(Cl)c(Cl)c(Cl)c1Cl`, the outcome is reported as “inactive”.
With `c1ccc(Nc2cccc3ccccc23)cc1` the outcome was “inactive”.
With `CCC(C)c1ccccc1` (stereo not given) the outcome was “inactive”.
For `CC(=O)CCC1=C(C)CCCC1(C)C`, the outcome was “inactive”.
For `CCCCCCCOC(=O)c1ccc(O)cc1`, the AC50 was 54.3 µM (active).
For `CCCCOCC(C)O` (stereo not given), the outcome was “inactive”.
In the case of `CC(C)c1cc(C(C)C)cc(C(C)C)c1`, the AC50 is reported as 23.7 µM (active).
With `CC(=O)OCCc1ccccc1` the outcome was “inactive”.
With `C=CC(=O)OCCCCCCOC(=O)C=C` the AC50 was 100 µM (active).
In the case of `CCCCCC1=CCCC1=O`, the outcome is reported as “inactive”.
For `C=CCCCCCCCCOC(C)=O`, the outcome was “inactive”.
For `O=C(OCc1ccccc1)c1ccc(O)cc1`, the AC50 was 171 µM (active).
For `C=CCOC(=O)c1ccc(C(=O)OCC=C)c(C(=O)OCC=C)c1`, the AC50 was 140 µM (active).
With `CC(C)CO` the outcome was “inactive”.
In the case of `CC(=O)OCc1ccccc1`, the outcome is reported as “inactive”.
For `CCCCNS(=O)(=O)c1ccc(C)cc1`, the outcome was “inactive”.
In the case of `CC(C)(CO)C(O)C(=O)NCCCO` (stereo not given), the outcome is reported as “inactive”.
